# Reference: PubChem BioAssay AID1509 (The Scripps Research Institute Molecular Screening Center, 2009)
# In all, about 220,000 compounds went through this assay and about 770 (0.35%) were called active. The sample holds actives, similar compounds and a random draw of the others, so the mix is not that of the screen. Values without a mark were called inactive. Rule as the data show it: active = activation above about 11%; inactive = the rest. Where a SMILES comes first, the peptide text is derived from it. [ ]: non-standard residue; d: D form. ξ: configuration not given here. ξM = CSCCC(N)C(=O)O
# Molecular target: Sphingosine 1-phosphate receptor 4 (Homo sapiens) (UniProt O95977)
# Sequence (O95977 whole entry, looked up): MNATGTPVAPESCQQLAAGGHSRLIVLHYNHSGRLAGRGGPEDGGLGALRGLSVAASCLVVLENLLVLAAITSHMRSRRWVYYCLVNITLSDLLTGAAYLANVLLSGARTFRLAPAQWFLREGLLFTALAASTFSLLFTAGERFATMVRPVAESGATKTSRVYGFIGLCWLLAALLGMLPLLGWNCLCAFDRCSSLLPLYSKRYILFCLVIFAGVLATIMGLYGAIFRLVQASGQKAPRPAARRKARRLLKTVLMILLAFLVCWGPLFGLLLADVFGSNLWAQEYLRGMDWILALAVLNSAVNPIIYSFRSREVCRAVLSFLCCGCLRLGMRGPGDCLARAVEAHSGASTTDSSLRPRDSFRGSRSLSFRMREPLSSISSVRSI
# Assay: activators of human S1P4 receptor – cell-based, primary screen (AID 1509);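 also: 0% = DMSO vehicle and 100% = reference agonist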
# Details: S1P4-expressing cell line, agonist reporter assay; at 4.98 µM; hits give high values
row,Structure (SMILES),activation
1,C=CCOc1c(CNn2cn[nH]c2=S)cccc1OC,0.93%
2,NNC(=O)c1ccc(COCC(F)(F)C(F)F)cc1,-0.58%
3,COC(=O)CNC(=O)C(CCSC)NC(C)=O (configuration not stated) (Ac-[ξM]-Gly-OMe),29.1% (active)
4,Cc1csc(NC(=O)CSc2ccc(-c3ccc(F)cc3)nn2)n1,0.5%
5,CCC1=NN2C(=N)/C(=C/c3cc(C)n(-c4ccccc4)c3C)C(=O)N=C2S1,-0.01%
6,O=C(CSc1ccc(-c2ccc(F)cc2)nn1)Nc1ccc2c(c1)OCCO2,57.3% (active)
7,CCC(=O)Oc1cccc(C(=O)Nc2ccc(-c3nnc(-c4ccco4)o3)cc2)c1,1.45%
8,Cc1c(C(=O)Nc2cccc(-c3nnc4n3CCCCC4)c2)oc2ccccc12,2.38%
9,Cc1cc(C)cc(Oc2nc3c(C)cccn3c(=O)c2/C=C(\C#N)C(=O)NC2CCS(=O)(=O)C2)c1 (configuration not stated),2.53%
10,COC(=O)c1cc(C(=O)N(Cc2ccccc2)c2ccccn2)cc([N+](=O)[O-])c1,1.87%
11,O=[N+]([O-])c1ccc2[nH]c3c(c2c1)CCCC3O (configuration not stated),0.79%
12,COc1ccc(C(=O)N2CCc3cc(OC)c(OC)cc3C2c2cccc([N+](=O)[O-])c2)cc1 (configuration not stated),0.65%
13,Cc1cc(C)c(C#N)c(SCC(=O)Nc2ccccc2)n1,2.39%
14,Cc1ccc2c(c1)c1ncn(Cc3ccc(F)cc3)c(=O)c1n2C,0.67%
15,Brc1ccc(-c2n(-c3ccccn3)c3ccccc3[n+]2-c2ccccn2)cc1,-0.47%
16,COc1ccc(S(=O)(=O)N2CCN(C(=O)c3cc(C)oc3C)CC2)cc1,0.82%
17,CCc1ccc(-n2c(=S)sc3c(=O)n(-c4ccccc4OC)c(=S)[nH]c32)cc1,1.93%
18,O=C(NC1CCCCC1)C1CCCN(S(=O)(=O)c2ccc(Br)s2)C1 (configuration not stated),1.69%
19,COc1ccccc1C(c1nnnn1C(C)(C)C)N1CCN(Cc2ccccc2)CC1 (configuration not stated),-1.97%
20,CC(=O)Nc1ccccc1NC(=O)c1cc(C)cc(C)c1,52.2% (active)
21,COc1ccc(CCn2c(NN=C3CCCC3)nc3c2c(=O)[nH]c(=O)n3C)cc1,-1.13%
22,Cc1nn(-c2ccccc2)c(Cl)c1/C=C/C(=O)c1ccc(O)cc1,4.66%
23,COC(=O)C1=C(C)N(C)C(=O)NC1c1ccc([N+](=O)[O-])o1 (configuration not stated),0.41%

row,Structure (SMILES),activation
1,Cc1ccc(/C=N/NC(=O)Cn2ccc(C(F)(F)F)n2)o1,1.08%
2,O=C(CCCn1c(SCC(=O)c2ccccc2)nc2ccccc2c1=O)NCC1CCCO1 (configuration not stated),0.54%
3,COc1ccc(S(=O)(=O)NC(C)C)cc1C(=O)NC1CCCCC1,1.54%
4,O=[N+]([O-])c1ccc(F)cc1Oc1nc(-c2cccnc2)nc2ccccc12,0.24%
5,O=C(Nc1ccc(Br)cc1)c1cccc(NC(=O)C2C3CC4OC(=O)C2C4C3)c1 (configuration not stated),1.27%
6,CCOc1ncccc1C(=O)N(CC)CC(=O)Nc1ccc(NC(C)=O)cc1,0.47%
7,O=C(COC(=O)c1ccccc1F)Nc1cc(S(=O)(=O)N2CCOCC2)ccc1N1CCCC1,-0.01%
8,O=c1c2ccccc2nnn1CSc1nnnn1-c1ccccc1,0.58%
9,COc1cccc(CN(C)CC(=O)Nc2ccccc2C(=O)Nc2ccccc2)c1,0.57%
10,CC(=O)N1CCC(N(C(=O)Nc2ccc(Cl)cc2)C(C)C)CC1,-0.35%
11,c1ccc2c(c1)OCCOCCOCCO2,0.22%
12,Nc1cccc(S(=O)(=O)Nc2ccc(SC(F)F)cc2)c1,1.21%
13,Cn1c(=O)c2c(nc(N3CCOCC3)n2CCNC2=NCCC2)n(C)c1=O,-3.47%
14,CC1CCCC(NC(=O)COC(=O)[C@@H]2CC(O)CN2S(=O)(=O)c2ccc3c(c2)OCCO3)C1C (some centres not stated),194% (active)
15,COc1ccc(/C=C2\N=C3CCCN3C2=O)cc1,0.59%
16,CCCCOc1ccc(-c2nnc(-c3ccco3)o2)cc1,0.55%
17,O=C1C=C(c2ccc(Cl)cc2)C(=O)N1Nc1ccccc1,-3.55%
18,O=c1cc(N2CCCCC2)c(-c2ccccc2)nn1Cc1cccc(F)c1,0.58%
19,CCc1ccc(NC(=O)N[C@H](C(=O)O)C(C)CC)cc1 (some centres not stated),-0.3%
20,CC(=O)c1c(N2CCN(c3ccc(F)cc3)CC2)nc(=S)n(-c2ccccc2)c1C,0.51%
21,CC(Oc1ccc(Br)cc1Br)C(=O)NC1CCCC1 (configuration not stated),14.4% (active)
22,COC(=O)[C@@H]1CC[C@H](C)[C@@H](c2ccc(C)cc2)N1C(=O)c1ccc(/C=N/O[C@H](C)c2cn([C@@H]3COC[C@H]3O)nn2)cc1,44.7% (active)
23,CC(=O)Nc1ccc(Nc2c([N+](=O)[O-])cc(S(C)(=O)=O)cc2[N+](=O)[O-])cc1,-0.76%

row,Structure (SMILES),activation
1,N/C(=N\OC(=O)Cc1ccc([N+](=O)[O-])cc1)c1ccccn1,15.5% (active)
2,CCOc1ccc(/C(O)=C2\C(=O)C(=O)N(c3ccc(OC)cc3)C2c2ccccc2[N+](=O)[O-])cc1 (configuration not stated),0.81%
3,COc1ccc(C2CC(c3cccs3)=NN2C(=O)CSc2nncs2)cc1OC (configuration not stated),0.18%
4,CNS(=O)(=O)c1ccc(NC(=O)C2CC(=O)N(c3ccc(Cl)cc3)C2)cc1 (configuration not stated),-4.58%
5,CCCNC(=O)c1ccccc1NC(=O)CSCc1ccc(OC)cc1,1.75%
6,O=C(CSc1ccccc1)Nc1cc(Cl)ccc1Oc1ccccc1,0.59%
7,Cc1noc(C)c1COC(=O)COc1ccc(-c2ccccc2)cc1,36% (active)
8,CCC(=O)/C(=C(/O)c1ccccc1)c1nc2ccccc2[nH]1,12.3% (active)
9,Cc1cc(C)cc(NC(=O)CSc2ccccc2)c1,-1.04%
10,NC(=O)c1ccc(-c2csnn2)cc1,-0.31%
11,O=C(CSc1nnc(Nc2ccccc2)s1)Nc1cccnc1Cl,62.7% (active)
12,Cc1ccccc1OCCC(=O)OCC(=O)NC(C)c1ccccc1 (configuration not stated),-1.6%
13,C/C(CCC(=O)OC[C@H]1O[C@H](C#Cc2ccccc2)C=C[C@@H]1Oc1ccc(C)cc1)=N\OC[C@@H](O)[C@H]1O[C@@H]2OC(C)(C)O[C@@H]2[C@H]1O,0.09%
14,O=C(c1cc(-c2cccs2)on1)N1CCCCC1,0.14%
15,COc1ccc(C2CC(c3cccs3)=NN2c2ccccc2)cc1 (configuration not stated),11.6% (active)
16,CCC(C)NC(=O)N[C@@H](CCSC)C(=O)O (some centres not stated),1.44%
17,CCOC(=O)/C=c1\s/c(=C\c2ccc(C#N)cc2)c(=O)n1CC(=O)Nc1cccc(C)c1C,-0.03%
18,O=C(NNS(=O)(=O)c1ccccc1)c1cnn(-c2ccc(Cl)cc2)c1C(F)(F)F,1.09%
19,Cn1nnnc1SCC(=O)NNC(=O)c1ccc(Br)cc1,0.67%
20,O=C(CSc1nnc(Cc2ccccc2)n1-c1ccccc1)N1CCOCC1,-2.13%
21,Cc1ccc(-n2c(C)cc(C(=O)CN3C(=O)C(=O)N(C4CCCC4)C3=O)c2C)cc1,0.78%
22,CCN(CC)CCNC(=O)c1sc2ncn(CC(=O)Nc3ccc(C)c(Cl)c3)c(=O)c2c1C,-1.34%
23,Cc1nc(-c2nnc(SCC(=O)Nc3cc(C(F)(F)F)cc(C(F)(F)F)c3)n2C)cs1,-0.18%

row,Structure (SMILES),activation
1,CNC(=O)c1[nH]cnc1C(=O)N[C@@H](CC(C)C)C(=O)OC(C)(C)C,2.22%
2,NC(=O)C1=C[C@H](c2csc3ccccc23)C[C@H](OCc2ccc(CO)cc2)O1,3.3%
3,O=C(O)/C=C/c1ccc(S(=O)(=O)N2CCCCCC2)cc1,1.37%
4,CC1=CC=CC2=N/C(=N\S(=O)(=O)c3ccc(F)cc3F)c3ccccc3CN12,1.89%
5,CCOc1cc(N2CCOCC2)c(OCC)cc1NC(=O)C1=NN(c2cccc(C)c2)C(=O)CC1,0.94%
6,CN(C)c1nc(-c2cccnc2)nc(-c2ccc(Cl)cc2)c1C#N,0.37%
7,CCOc1ccc(N2CC(C(=O)N/N=C/c3sccc3C)CC2=O)cc1 (configuration not stated),-0.25%
8,CC(=O)c1ccc(S(=O)(=O)N2CCN(C(=O)/C=C/c3ccc4ccccc4n3)CC2)cc1,-0.28%
9,NC(=O)COC(=O)c1sc2cc(F)ccc2c1Cl,0.19%
10,Cc1ccc(S(=O)(=O)NC(=O)Nc2nc(-c3ccc(F)c(F)c3)cs2)cc1,1.19%
11,COc1ccccc1C1CC(=O)n2c(nc(-c3ccccc3)c2-c2ccccc2)S1 (configuration not stated),-1.26%
12,O=C(CN1CCN(S(=O)(=O)c2ccc(Cl)s2)CC1)NCc1ccc(Cl)cc1,0.73%
13,CCn1c(Cc2ccccc2)nnc1SCC(=O)Nc1ccccc1,-2.58%
14,O=S(=O)(NCCc1ccncc1)c1ccccc1,-2.17%
15,COc1ccc(CCNC(=O)C(Sc2ccccn2)c2ccccc2)cc1OC (configuration not stated),-2.85%
16,COc1ccc(NC(=O)C(=O)NCC(=O)Nc2cccc(C(F)(F)F)c2)cc1,0.93%
17,O=C1C(Cc2ccc(O)cc2)NC(=S)N1Cc1ccccc1 (configuration not stated),0.05%
18,CCOc1ccc(-c2nnc(-c3ccco3)o2)cc1,13.2% (active)
19,CC(C)(C)C1CCC(C(=O)Nc2cccnc2)CC1 (configuration not stated),-0.6%
20,Cn1c(SCC(=O)N2CCOCC2)nnc1-c1ccc2ncccc2c1,1.83%
21,CCOC(=O)/C(C#N)=C/c1ccc(OCC(=O)Nc2ccccc2)c(OC)c1,-0.12%
22,CC(=O)Nc1ccc(SCC(=O)Nc2ccccc2Oc2ccccc2)cc1,13.2% (active)
23,CCOC(=O)CC(NC(=O)C1c2ccccc2Oc2ccccc21)c1ccc(C)cc1 (configuration not stated),-0.87%
